The record followed here is PubChem BioAssay (NCATS).

The subject of one assay is CASKI. Briefly: Primary qHTS to identify gynecologic anti-cancer compounds using libraries of approved drugs and bioactive compounds (AID 1345084). Note: nearly all actives have a fitted effect of over 55% in size. Note: potency is the fitted concentration of half-maximal effect. The note with it: Gynecologic cancer cell panel viability, ATPlite luminescence, 48 h; series mostly up to 57.5 µM. The essentials:
(§1)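 48 h compound exposure at 37 C, 5% CO2; five-point qHTS. ATPlite luminescence readout of cell ATP.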
Background: In qHTS, concentration-response curves come from the screen itself.

A further assay concerns JEG-3. The assay is described as above. The note with it: Gynecologic cancer cell panel viability, ATPlite luminescence, 48 h; series mostly up to 57.5 µM. The essentials:
as §1
In general terms: Cellular ATP, detected with luciferase, serves as a proxy for viable cell number.

For the next assay, the system named is Tov112D. The assay is described as above. The note with it: Gynecologic cancer cell panel viability, ATPlite luminescence, 48 h; series mostly up to 57.5 µM. The essentials:
as §1

Another assay concerns astro. Briefly: Drug repurposing screens with cells derived from glioblastoma tumor samples (AID 1345199). For activity, negative = cell killing: % is set by controls: 0 for no effect and ±100 for the full control effect. Note: nearly all actives have a fitted effect of over 40% in size. Note: potency is the fitted concentration of half-maximal effect. Particulars: viability, ATP luminescence, 48 h; series mostly up to 45.9 µM. Put shortly: (§2)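 Primary testing used CD133+ neurospheres from four GBM patients, seven concentrations, 48 h exposure and ATP-based viability; confirmation added three slower-growing patient lines.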

Another assay concerns C33A. Briefly: Primary qHTS to identify gynecologic anti-cancer compounds using libraries of approved drugs and bioactive compounds (AID 1345084). Note: nearly all actives have a fitted effect of over 55% in size. Note: potency is the fitted concentration of half-maximal effect. Particulars: Gynecologic cancer cell panel viability, ATPlite luminescence, 48 h; series mostly up to 57.5 µM. The essentials: as §1
For another assay, the system named is Es-2. The assay is described as above. The note with it: Gynecologic cancer cell panel viability, ATPlite luminescence, 48 h; series mostly up to 57.5 µM. The essentials: as §1
The subject of the next assay is HeLa. The assay is described as above. Particulars: Gynecologic cancer cell panel viability, ATPlite luminescence, 48 h; series mostly up to 57.5 µM. Put shortly:
as §1

The test system of the next assay is Hek293T. Described as above. Particulars: Gynecologic cancer cell panel viability, ATPlite luminescence, 48 h, control line for the selectivity index; series mostly up to 57.5 µM. Put shortly:
as §1

The subject of another assay is PA-1. The description is as above. Particulars: Gynecologic cancer cell panel viability, ATPlite luminescence, 48 h; series mostly up to 57.5 µM. The essentials:
as §1

For another assay, the system named is Tov-21-G. The assay is described as above. Particulars: Gynecologic cancer cell panel viability, ATPlite luminescence, 48 h; series mostly up to 57.5 µM. Put shortly: as §1
Assay [1] in a line: Drug repurposing screens with cells derived from glioblastoma tumor samples (AID 1345199). For activity, negative = cell killing: % is set by controls: 0 for no effect and ±100 for the full control effect. Note: nearly all actives have a fitted effect of over 40% in size. Note: potency is the fitted concentration of half-maximal effect. Particulars: GBM patient neurospheres viability, ATP luminescence, 48 h. Put shortly: as §2
A further assay has as its system OV90. Briefly: Primary qHTS to identify gynecologic anti-cancer compounds using libraries of approved drugs and bioactive compounds (AID 1345084). Note: nearly all actives have a fitted effect of over 55% in size. Note: potency is the fitted concentration of half-maximal effect. Particulars: Gynecologic cancer cell panel viability, ATPlite luminescence, 48 h; series mostly up to 57.5 µM. Put shortly:
as §1

The next assay has as its system SKOV3. The description is as above. The note with it: Gynecologic cancer cell panel viability, ATPlite luminescence, 48 h; series mostly up to 57.5 µM. The essentials: as §1
The subject of a further assay is CAOV3. The description is as above. Particulars: Gynecologic cancer cell panel viability, ATPlite luminescence, 48 h; series mostly up to 57.5 µM. The essentials: as §1
The target in assay [2] is Nuclear receptor subfamily 1 group I member 2 (Rattus norvegicus) (UniProt Q9R1A7). Briefly: qHTS assay for small molecule activators of the rat pregnane X receptor (rPXR) signaling pathway (AID 651751; call rule not given here; note: 0% is about no effect). Particulars: rPXR reporter cells, luciferase (One-Glo), 24 h.
Nuclear receptor subfamily 1 group I member 2 (Rattus norvegicus), sequence (Q9R1A7 whole entry, looked up): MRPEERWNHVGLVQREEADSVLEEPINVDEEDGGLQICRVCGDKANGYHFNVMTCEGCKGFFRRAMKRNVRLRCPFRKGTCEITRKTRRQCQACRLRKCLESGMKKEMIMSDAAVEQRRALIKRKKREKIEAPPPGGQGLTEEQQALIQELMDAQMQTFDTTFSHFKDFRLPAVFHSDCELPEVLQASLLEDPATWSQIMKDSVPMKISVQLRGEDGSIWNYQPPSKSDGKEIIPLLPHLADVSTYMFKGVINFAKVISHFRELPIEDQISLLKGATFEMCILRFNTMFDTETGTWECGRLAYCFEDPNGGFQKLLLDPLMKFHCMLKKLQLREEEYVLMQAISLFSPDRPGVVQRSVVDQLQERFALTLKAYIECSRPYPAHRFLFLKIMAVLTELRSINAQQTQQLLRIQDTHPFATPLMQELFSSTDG
Assay [3] can be described thus: qHTS assay for small molecule activators of the human pregnane X receptor (PXR) signaling pathway (AID 720659; call rule not given here; note: 0% is about no effect).
[4] abbreviates: at 108 µM (top of the series), tumour line B.
Where [5] appears, read: at 45.9 µM (top of the series), tumour line B.
Setting [6] is: at 45.9 µM (top of the series), tumour line D.

Values joined by “and” are separate entries in the source; they are usually repeats but may differ in a detail not shown here. Identical values can stand only once. Unmarked numbers belong to inactive results. Results filed as inconclusive are left out. The source holds several records for some structures; these can differ, active in one and inactive in another. Active and inactive are the calls of the source. Unless noted, calls come from the whole dose curve; as a rule, active = well fitted curve in the direction sought with a large enough effect; inconclusive = small, poorly fitted or top-dose-only effect, or another doubt; inactive = no such curve, though single readings can be large; an effect the other way counts as inactive or inconclusive.

Consider `Cc1nnc2n1-c1sc(CCc3ccc(CC(C)C)cc3)cc1C(c1ccccc1Cl)=NC2C` (centres undefined), for which the Potency result in the assay with CASKI, with JEG-3 and in the assay on Tov112D was “inactive” throughout. In addition, in the assay with astro, the Potency is 35.5 µM (active).

For the molecule `CC[C@H](O)C(C[C@H](C)N(C)C)(c1ccccc1)c1ccccc1`, the Potency entry in the assay with C33A, in the assay with Es-2, in the assay with HeLa, in the assay with Hek293T, in the assay on JEG-3 and in the assay with PA-1 was “inactive” each time. In addition, the Potency entry with Tov-21-G was “inactive”. Moreover, the activity, negative = cell killing in assay [1] (setting [4]) was -29.7%. Besides, the Potency was 44.7 µM (active) in assay [1] (tumour line A) and 70.8 µM (active) in [1] (tumour line D).

On to `O=C(CCCN1CCC(n2c(=O)[nH]c3ccccc32)CC1)c1ccc(F)cc1`, for which the Potency result in the assay with C33A, in the assay with Es-2, with HeLa, in the assay with Hek293T, in the assay on JEG-3 and in the assay on OV90 was “inactive” each time. In addition, the Potency entry in the assay on PA-1, in the assay with SKOV3, with Tov-21-G and in the assay with Tov112D was “inactive” throughout. Also, the activity, negative = cell killing in [1] (at 21.2 µM (top of the series), tumour line B) is -8.66%. Also, the Potency in assay [1] (tumour line A) was 5.62 µM (active).

For `Oc1ccc2[nH]cc(CCCCN3CC=C(c4ccccc4)CC3)c2c1`, the Potency result with C33A, in the assay with CASKI, in the assay with Es-2, in the assay with HeLa, in the assay with JEG-3 and in the assay on OV90 was “inactive” in each case. For the same molecule, the Potency result in the assay with SKOV3, in the assay with Tov-21-G and in the assay with Tov112D was “inactive” throughout.

`COc1cc(CC(C)N)c(OC)cc1Br` (centres undefined): the Potency result with CAOV3, in the assay on Es-2, in the assay with JEG-3, with OV90 and in the assay on Tov112D was “inactive” in each case. The Potency in the assay with HeLa was 25.1 µM (active); in [1] (tumour line A), 35.5 µM (active) and 12.6 µM (active). The activity, negative = cell killing in assay [1] (setting [5]) is -9.73%; in assay [1] (setting [4]) it was -15.6%.

For `CC[n+]1c(-c2ccccc2)c2cc(N)ccc2c2ccc(N)cc21`, the Potency in the assay on C33A is 1.12 µM (active); in the assay with CASKI, 20 µM (active); in the assay on OV90, 14.1 µM (active); with PA-1, 1.26 µM (active); with Tov-21-G, 15.8 µM (active); in the assay on Tov112D, 1.41 µM (active). Also, in the assay with astro, the Potency was 8.91 µM (active) and 12.6 µM (active). The max response in assay [2] was -4.84%. Further, the molecule was classed as inactive in [3].

For the molecule `CCOC(C(=O)OCCN(C)C)(c1ccccc1)c1ccccc1`, the Potency result in the assay on C33A, in the assay with CASKI, with Es-2, in the assay with HeLa, in the assay on Hek293T and with JEG-3 was “inactive” in each case. The Potency entry with PA-1, in the assay with SKOV3, with Tov-21-G and in the assay with Tov112D was “inactive” in each case.

In the case of `CN1[C@@H]2CC[C@H]1CC(OC(=O)c1cc(Cl)cc(Cl)c1)C2` (some centres undefined), the Potency result in the assay on C33A, in the assay with CASKI, in the assay with Es-2, with HeLa, in the assay with JEG-3 and in the assay on SKOV3 was “inactive” each time. Besides, the Potency result in the assay with Tov-21-G and with Tov112D was “inactive” each time.

Turning to `Cc1c(Cl)c(=O)oc2cc(OP(=O)(OCCCl)OCCCl)ccc12`, the Potency result with C33A, with CASKI, with Es-2, in the assay on HeLa, in the assay on Hek293T and with JEG-3 was “inactive” each time. Also, the Potency result in the assay with PA-1, in the assay with SKOV3, in the assay with Tov-21-G, in the assay on Tov112D and with astro was “inactive” each time. The activity, negative = cell killing is -10.4% in assay [1] (setting [5]) and -23.1% in assay [1] (setting [6]).

On to `CC[C@H]1C[C@H]2[C@@H]3CCC4=CC(=O)CC[C@@H]4[C@H]3CC[C@]2(C)[C@H]1O`, for which the Potency entry in the assay on CASKI, in the assay with Es-2, in the assay with JEG-3, in the assay on OV90, with Tov-21-G and with Tov112D was “inactive” in each case. Further, in the assay on astro, the Potency result was “inactive”. Moreover, the Potency in [1] (tumour line A) is 10 µM (active).

`CCCC(C)C1(CC)C(=O)N=C(S)NC1=O` (centres undefined): the Potency result in the assay on C33A, in the assay on CASKI, in the assay on Es-2, in the assay with HeLa, in the assay with Hek293T and with JEG-3 was “inactive” in each case. The Potency entry with PA-1, in the assay with Tov-21-G, in the assay with Tov112D and with astro was “inactive” each time. Besides, the activity, negative = cell killing was -11.2% in [1] (setting [5]); -14.3% in assay [1] (setting [6]); -28.3% in [1] (at 46 µM (top of the series), tumour line A).

Consider `c1ccc2c(c1)Sc1ccccc1N2CC1CN2CCC1CC2` (centres undefined), for which the Potency with Es-2 is 35.5 µM (active); in the assay with Hek293T, 31.6 µM (active); in the assay with OV90, 28.2 µM (active); in the assay on SKOV3, 28.2 µM (active).
